Sampled rows, rich in hits. Any-hit rate of the full collection: about 0.39%.
TRPV1 potentiator: enhances activation of the human vanilloid receptor TRPV1. Q8NER1. TRPV1-expressing cells, Fluo-8 calcium influx, capsaicin EC20 potentiation. potentiation, % at 8.33 µM. 320,000 compounds, 0.02% hits. AID 540277; in the data active means potentiation above about 80%; inconclusive means between about 30% and that limit; further: 0% is about no effect
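Fluo-8 calcium influx in TRPV1-expressing cells, kinetic read (ex 480/em 520 nm). Compound added and read 3 min for agonist activity, followed by capsaicin at EC20 final and 2 min further read for enhancement.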
TRPV1 ag: human TRPV1 agonism; activation, % at 8.33 µM; TRPV1-expressing cells, Fluo-8 calcium influx, agonist mode; Q8NER1; 320,000 compounds, 0.19% hits; AID 540275; in the data active means activation above about 80%; inconclusive means between about 30% and that limit; further: 0% is about no effect
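Fluo-8 calcium influx in TRPV1-expressing cells, kinetic read (ex 480/em 520 nm). Compound added and read 3 min for agonist activity, followed by capsaicin at EC20 final and 2 min further read for enhancement.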
Apoferritin bind: binds horse apoferritin like a general anesthetic. apoferritin/1-aminoanthracene competitive binding, fluorescence. Potency, µM (doses to about 77.5 µM), inactives show top-dose activity change, negative = displacement, usual class: inhibitors. 350,000 compounds, 0.074% hits. AID 485281; further: potency means the concentration at half of the fitted maximal effect; on the % scale 0 is the no-effect control and ±100 the full control effect; nearly all actives have a fitted effect of over 20% in size
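Read-out: endpoint 1-AMA fluorescence, excitation 380 nm and emission 535 nm, after compounds sit 10 min at room temperature with 10 uM horse-spleen apoferritin in 50% saturated 1-AMA/PBS. Values come from four-parameter Hill fits.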
CBFb RUNX1 block: blocks binding between human CBF-beta and RUNX1; Q01196+Q13951; AlphaScreen CBFb-His/RUNX1-biotin binding, biochemical; Potency, µM (highest dose often 59.8 µM), for the others: top-dose activity, negative = inhibition, actives largely listed as inhibitors; 230,000 tested, under 10 active; further: % of control where 0% means no effect
Target sequence (Q01196 whole entry, looked up): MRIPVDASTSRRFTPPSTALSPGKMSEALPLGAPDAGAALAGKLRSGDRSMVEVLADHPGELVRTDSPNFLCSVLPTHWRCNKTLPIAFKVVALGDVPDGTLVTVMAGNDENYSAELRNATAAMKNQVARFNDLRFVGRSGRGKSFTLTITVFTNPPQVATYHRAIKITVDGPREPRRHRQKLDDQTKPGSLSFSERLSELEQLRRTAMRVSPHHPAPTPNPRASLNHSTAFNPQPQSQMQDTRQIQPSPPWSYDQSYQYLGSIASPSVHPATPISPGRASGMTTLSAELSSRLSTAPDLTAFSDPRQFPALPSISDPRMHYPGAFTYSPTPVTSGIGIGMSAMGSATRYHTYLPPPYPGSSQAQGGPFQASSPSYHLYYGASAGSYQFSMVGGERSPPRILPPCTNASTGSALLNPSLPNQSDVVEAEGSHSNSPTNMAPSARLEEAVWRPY
Target sequence (Q13951 whole entry, looked up): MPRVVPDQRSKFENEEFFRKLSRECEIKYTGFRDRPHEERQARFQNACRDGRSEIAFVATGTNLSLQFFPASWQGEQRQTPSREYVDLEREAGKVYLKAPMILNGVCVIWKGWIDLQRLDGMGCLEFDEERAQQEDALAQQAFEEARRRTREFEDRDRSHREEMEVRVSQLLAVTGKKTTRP
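CBF-beta (His) and RUNX1 (biotin), 30 nM each; 20 min preassociation; + compound, 15 min; + beads 50 ng each (Ni, streptavidin), 90 min; RT; AlphaScreen read.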
A-T KAP1 phos: candidate therapy for ataxia-telangiectasia; F2112 A-T fibroblasts, KAP-1 phosphorylation AlphaLISA; neocarzinostatin DNA damage 30 min before lysis; Potency, µM (series often up to 57.5 µM), inactives show at the highest dose activation, hits mostly activators; 320,000 compounds, 0.19% hits; AID 485349; further: potency means the concentration at half of the fitted maximal effect; % of control where 0% means no effect; nearly all actives have a fitted effect of over 45% in size
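hTERT-immortalized A-T patient fibroblasts (F2112), 500 cells/well in OPTI-MEM, 1% FBS, got compounds for 60 min, then NCS for 30 min at 37C. Lysates were then assayed for phospho-KAP-1 by AlphaLISA (anti-pKAP1 donor, anti-KAP1 acceptor beads), 6 hr at 25C.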
* hit, by the source's call; ? = inconclusive; nt = not tested or not shown; [ ] = another dose, or the depositor's remark. Unless noted, the call rests on the fitted dose curve; in most records, active means well fitted curve in the direction sought with a large enough effect; inconclusive means small, poorly fitted or top-dose-only effect, or another doubt; inactive means no such curve, though single readings can be large; an effect the other way counts as inactive or inconclusive.

SMILES | TRPV1 potentiator | TRPV1 ag | Apoferritin bind | CBFb RUNX1 block | A-T KAP1 phos
OC(c1cc(-c2ccc(C(F)(F)F)cc2)nc(C(F)(F)F)c1)C1CCCCN1 (stereo not drawn) | -7.4 | 26.8 | -7.8% | 0.9% | 39.8µM*
O=C(c1ccccc1)C(CCC(CN1CCOCC1)C(=O)c1ccccc1)CN1CCOCC1 (stereo not drawn) | -11.2 | 17.6 | -19.1% | 3.0% | 35.5µM*
C/C1=C\[C@@H](O)C(C(C)C)C(OC(=O)c2ccc(O)cc2)C/C(C)=C/CC1 (stereo partly drawn) | nt | nt | ? | 5.4% | nt
CSCC[C@H](NC(=O)[C@H](CCCN=C(N)N)NC(=O)[C@@H]1CCCN1C(=O)[C@H](Cc1ccccc1)NC(=O)[C@H](C)NC(=O)[C@H](CC(C)C)NC(=O)[C@H](Cc1ccc(O)cc1)NC(=O)[C@H](CC(N)=O)NC(=O)[C@@H](N)CCSC)C(N)=O | nt | nt | -8.3% | 1.2% | nt
CC(C)(C)c1csc(NNC(=O)c2ccc(Br)cc2)n1 | -20.2 | 80.4* | -20.2% | -13.3% | -4.3%
CCn1c(=O)n(C2=C(CO)CN(CC3CCCCCCC3)CC2)c2ccccc21 | nt | nt | -8.5% | 22.6% | nt
N#Cc1ccc(S(=O)(=O)N2CCCN(c3ccc(C(F)(F)F)cn3)CC2)cc1 | -25.0 | 81.2* | -0.2% | 2.2% | -3.6%
COc1cc(OC)cc(C2=Nn3c(nnc3-c3cccc(OC)c3)SC2)c1 | nt | nt | -5.3% | -5.5% | nt
COc1ccc(-c2cc(C(=O)Nc3cccc(C(C)=O)c3)no2)cc1 | -1.8 | -2.3 | -5.1% | 1.8% | nt
Nc1ccccc1S(=O)(=O)Nc1cccc2cccnc12 | nt | nt | ? | 14.3% | nt
CC1CCN(CCCNC(=O)c2cn(C)c3ccc(S(=O)(=O)N4CCCC4)cc3c2=O)CC1 | -13.6 | -3.0 | -10.5% | 1.3% | -4.1%
CCn1cc(C(=O)NCCc2ccccc2)c(=O)c2cc(S(=O)(=O)N3CCCC3)ccc21 | 0.1 | 96.4* | -12.7% | -2.8% | -3.6%
OC[C@@H]1[C@@H](c2ccccc2)C(c2cccc(Cl)c2)=NN1c1ccccc1 | nt | nt | 369.0%[110 µM] | ? | 20.1%
CC1=NN(C(C#N)c2ccc([N+](=O)[O-])cc2)C(C)(C)C1 (stereo not drawn) | -8.3 | 2.8 | -5.6% | -2.2% | 3.55µM*
CCn1nc(C)c(/C=N/NC(=O)Cn2cncn2)c1C | -9.2 | -0.2 | 10.8% | 2.4% | 3.16µM*
CCN(CC)CC(O)Cn1c(-c2ccccc2Cl)nc2ccccc21 (stereo not drawn) | -12.2 | -1.3 | -0.2% | 11.1% | 15.8µM*
CCC(=O)N(CCc1ccccc1)Cc1cc2cccc(C)c2[nH]c1=O | 22.1 | 87.8* | -0.6% | nt | 0.5%
CCCCCOc1ccc(CSC(=N)N)cc1[N+](=O)[O-] | -4.3 | -2.5 | 8.91µM* | 5.2% | -4.3%
COc1ccc(CCNC(=O)Cn2nc(-c3ccc(Cl)cc3)ccc2=O)cc1OC | nt | nt | -17.2% | nt | nt
CCN1CCN(Cc2nnc(-c3ccccc3)o2)CC1 | 4.6 | 7.5 | -0.3% | nt | 7.0%
CCCCCCCCCS(=O)(=O)N/N=C/c1cccc([N+](=O)[O-])c1 | -18.6 | ? | 7.08µM* | 0.5% | 0.4%
COCCN(Cc1cc2cccc(C)c2[nH]c1=O)C(=O)c1ccccc1 | 3.0 | -2.5 | -7.2% | 1.0% | -0.3%
N#Cc1nc(NCCCCO)nc(Nc2ccccc2)n1 | nt | nt | 0.1% | nt | nt
CCCCn1nc(NC(=O)c2cccs2)c2cc3cc(OC)ccc3nc21 | 5.7 | ? | 1.8% | ? | 28.2µM*
C(=C\c1ccco1)/C1=NN(c2ccccc2)C(c2ccco2)C1 (stereo not drawn) | 10.7 | 8.6 | 5.2% | ? | 31.6µM*
